# Out of some 100,000 compounds screened, about 770 (0.77%) were called active. The sample as a whole holds a higher share of actives than the screen did. Unmarked numbers belong to inactive results. Rule as the data show it: active = inhibition above about 50%; inactive = the rest.
# Target: Gag-Pol polyprotein (Human immunodeficiency virus type 1 group M subtype B (isolate HXB2)) (UniProt P04585)
# Assay: RNase H inhibition, HIV 1 Gag Pol polyprotein, FRET biochemical assay, screening (AID 372)
# Settings: HIV-1 RT RNase H, FRET RNA/DNA substrate fluorescence; at 10 µM; active compounds read high
row,SMILES,inhibition
1,Cc1ccc(-c2nc3ccccc3s2)cc1NC(=O)c1ccc(Cl)c([N+](=O)[O-])c1,3%
2,COc1cccc(OCCn2cc(C=C3C(=O)NC(=S)NC3=O)c3ccccc32)c1,57% (active)
3,NC(=O)c1c(N)sc2c1CCCCCCCCCC2,28%
4,CN1CCN(/N=C/c2ccc([N+](=O)[O-])s2)CC1,6%
5,COc1ccc2c(c1)c(/C=C/c1nc3ccccc3c(=O)n1-c1ccccc1[N+](=O)[O-])c(C)n2C,1%
6,O=C(O)CC1SC(=NC(=O)c2ccco2)N(c2ccccc2)C1=O (stereo not given),0%
7,O=c1c2ccccc2c(-c2ccccc2)nn1Cc1cccc(Br)c1,15%
8,Cc1cc(-c2ccc(/C=C3/C(=O)NN(c4ccc(F)cc4)C3=O)o2)c([N+](=O)[O-])cc1C,5%
9,O=C1NC(=Nc2cccc(Cl)c2Cl)S/C1=C\c1ccc(F)cc1,22%
10,COc1ccccc1OCC(=O)N/N=C/c1ccc(C)cc1C,11%
11,O=C(NN1C(=O)/C(=C/c2ccc(O)c(O)c2)SC1=S)c1ccccc1Br,50% (active)
12,CC(=O)/C=C/c1ccc(-c2cc(Cl)ccc2Cl)o1,54% (active)
13,O=C(NNc1ccc(F)cc1)C(O)(c1ccccc1)c1ccccc1,2%
14,O=C(NC(=S)Nc1ccc(Br)cc1)c1ccc(Cl)cc1,1%
15,CCn1c2ccccc2c2cc(NC(=O)COc3ccccc3Cl)ccc21,7%
16,CC(C)C(=O)NC(c1ccc(N(C)C)cc1)c1ccc2cccnc2c1O (stereo not given),7%
17,Cc1ccc(-c2nc3ccccc3o2)cc1NC(=O)Cc1ccccc1,18%
18,COc1ccccc1NC(=O)c1c(NC(=O)c2cc([N+](=O)[O-])ccc2Cl)sc2c1CCCC2,3%
19,CC(=O)N1CCN(C2=NC(=O)/C(=C/c3ccc(O)cc3)S2)CC1,10%
20,COc1ccccc1/C=C\C=N\n1c(-c2ccc(Cl)cc2Cl)n[nH]c1=S,34%

row,SMILES,inhibition
1,O=C(Nc1ccc2nn(-c3ccccc3)nc2c1)c1ccc(Cl)c([N+](=O)[O-])c1,21%
2,Cc1cc(Cl)ccc1OC(C)C(=O)N1CCN(c2cccc(Cl)c2)CC1 (stereo not given),10%
3,Cn1c(-c2nc3ccccc3n2C)nc2ccccc21,13%
4,CCOC(=O)C1=C(C)N=c2s/c(=C\c3ccc(O)c(OC)c3)c(=O)n2C1c1cc(OC)ccc1OC (stereo not given),0%
5,NS(=O)(=O)c1ccc(Nc2nc(-c3ccccn3)cs2)cc1,3%
6,COC(=O)C1=C(C)NC(C)=C(C(=O)OC)C1c1cn(-c2ccccc2)nc1-c1ccco1,4%
7,Cc1c(C(=O)O)cccc1-n1c(=O)c2cc3c(=O)n(-c4cccc(C(=O)O)c4C)c(=O)c3cc2c1=O,10%
8,CC(NC(=O)CSCc1ccccc1Cl)c1ccccc1 (stereo not given),54% (active)
9,Nc1nonc1C(=Nc1ccccc1)NOCc1ccc(Cl)cc1Cl,32%
10,Cc1ccc(-n2nc3cc(C)c(NC(=O)/C=C/c4cccc([N+](=O)[O-])c4)cc3n2)cc1,12%
11,Cc1ccc(-c2n[nH]c(=S)n2/N=C/c2ccc(O)cc2)cc1,9%
12,Cn1c(O)c(C(=NCc2ccccc2)c2ccccc2)c(=O)n(C)c1=O,8%
13,Cc1ccc(SCCNC(=O)CN(c2ccccc2F)S(=O)(=O)c2ccccc2)cc1,10%
14,COc1ccc(N2C(=O)C(=O)/C(=C(\O)c3ccc([N+](=O)[O-])cc3)C2c2ccc(Br)cc2)cc1 (stereo not given),4%
15,COc1cc([N+](=O)[O-])ccc1-c1ccc(C(=O)Nc2ccc(NC(C)=O)cc2)o1,26%
16,O=C(Nc1ccc2oc(-c3cccc(Cl)c3)nc2c1)c1ccc2c(c1)OCCO2,37%
17,COc1ccc(C2CC(=O)C3=C(C2)NC(C)=C(C(=O)OCC(C)C)C3c2cc3c(cc2Cl)OCO3)cc1 (stereo not given),10%
18,O=C(Nc1nnc(C(c2ccccc2)c2ccccc2)s1)Nc1ccc(Cl)cc1Cl,52% (active)
19,O=C(NCCc1ccccc1)/C(=C/c1ccco1)c1ccccc1,2%
20,O=[N+]([O-])c1cc([N+](=O)[O-])c(N2CCN(c3ccccc3Cl)CC2)cc1Nc1ccc(Br)cc1,5%

row,SMILES,inhibition
1,CC(C)(C)c1ccc(S(=O)(=O)Nc2ccc(-c3ccc(NS(=O)(=O)c4ccc(C(C)(C)C)cc4)c(Cl)c3)cc2Cl)cc1,23%
2,O=C(Nc1ccccc1-c1ccccc1)c1ccc2c(c1)C(=O)N(c1ccccc1-c1ccccc1)C2=O,17%
3,O=c1c2c3c(sc2ncn1/N=C/c1ccc(Br)o1)CCCC3,25%
4,COc1cc(/C=N/Nc2nc(N3CCOCC3)nc(N3CCOCC3)n2)cc(OC)c1,5%
5,O=C1S/C(=C/c2cccc(O)c2)C(=O)N1c1ccccc1,24%
6,O=C(NNC(=O)c1sc2cc(F)ccc2c1Cl)Nc1ccc(Cl)cc1,57% (active)
7,COc1ccc(C(C)=O)cc1CSc1cc(C)c2ccccc2n1,46%
8,COc1ccc(/C=C/C(=O)Nc2c(C(C)C)cccc2C(C)C)cc1Br,7%
9,O=C(Nc1ccc(O)cc1)Nc1ccc(Cl)cc1,17%
10,CC1=NN(c2ccc(C)cc2)C(=O)/C1=C\c1ccc2c(c1)OCO2,2%
11,CC(C)(C)C1(O)CC(C(F)(F)F)=NN1C(=O)c1ccc([N+](=O)[O-])cc1 (stereo not given),18%
12,COCCOC(=O)C1=C(C)NC(=S)NC1c1cc(OC)ccc1OC (stereo not given),15%
13,COc1ccccc1CC(=O)Nc1cccc(Br)c1,67% (active)
14,Cc1cc2nc(-c3ccc(NC(=O)/C=C/c4ccco4)cc3)oc2cc1C,57% (active)
15,COc1ccc(/C=N/NC(=O)CN2CCSCC2)c(C)c1C,7%
16,COc1ccc(Cc2nc3ccccc3c(=O)n2/N=C/c2c[nH]c3ccccc23)cc1OC,52% (active)
17,CS(=O)(=O)N1CCN(Cc2ccccc2Cl)CC1,0%
18,CC(=O)Oc1ccc(-c2cccc(C(=O)Nc3ccccc3Cl)c2)cc1,16%
19,O=C(COc1ccc(Cl)cc1Cl)n1cc([N+](=O)[O-])cn1,6%
20,O=C(Cc1ccc(Cl)cc1)Nc1ccc2nn(-c3ccc(F)cc3)nc2c1,41%
